# This is part of a sample that, as a whole, favours compounds with a hit. Of some 83,000 tested, about 20% had one in any assay.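 The endpoint reported here, percent growth, reads 100 for growth as untreated, 0 for no net growth and -100 for all cells dead.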 Active and inactive are the calls of the source. Rule for the calls: active = growth percent below 10; inactive = the rest.
# Tested on: A498 renal
# Assay: NCI-60 one-dose screen, 48 h (100 = growth as untreated, 0 = no growth, -100 = all killed)
# Conditions: 10 µM
row,Structure (SMILES),growth
1,Nc1ncnc2[nH]ncc12,8.78% (active)
2,COC(=O)c1[nH]c(=O)c(C#N)c(C(=O)OC)c1C(=O)c1ccccc1,113% (inactive)
3,CCS(=O)(=O)CCCl,129% (inactive)
4,N#Cc1ccc(NC(=O)Nc2cccc(C#N)c2)cc1,86% (inactive)
5,CN(C)CCN(C)CC(C)(C)C(=O)/C=C/c1ccc(Cl)cc1,10.4% (inactive)
6,CS(=O)CC1=NC(=N)N=C1CS(C)=O (stereo unspecified),104% (inactive)
7,Cc1cc2nc(CC(=O)c3cccc([N+](=O)[O-])c3)c(=O)[nH]c2cc1C,127% (inactive)
8,CCOC(=O)c1cc(/C=C/c2cccc(Cl)c2)on1,110% (inactive)
9,Cc1ccc(/C=C2\SC(=S)N(c3ccc(F)cc3)C2=O)o1,112% (inactive)
10,OC(c1ccccn1)C(O)c1ccccn1 (stereo unspecified),95.9% (inactive)
11,CC1(O)OC(COc2ccc(Cl)cc2)COC1O (stereo unspecified),100% (inactive)
12,O=C1Cc2ccccc2C(=O)O1,123% (inactive)
13,CCC(C)(C)C1CCC(O)CC1 (stereo unspecified),97.8% (inactive)
14,COC(=O)C(C)Oc1ccc(OC#N)cc1 (stereo unspecified),107% (inactive)
15,CCCC(=O)c1cc(C)ccc1OC,119% (inactive)
16,COC(=O)c1cc(-c2ccc(Cl)c(Cl)c2)[nH]c(=O)c1C#N,125% (inactive)
17,OCCN(CCO)C(=S)S,114% (inactive)
18,CCCC1(c2ccccc2)NC(=O)NC1=O (stereo unspecified),121% (inactive)
19,Oc1ccccc1O,87.9% (inactive)
20,CNC(=S)NC(C)(C)C,112% (inactive)
21,OCC1OC(OC2C(O)C(CO)OC2(CO)OC2OC(CO)C(O)C(O)C2O)C(O)C(O)C1O (stereo unspecified),94.6% (inactive)

# From PubChem BioAssay (NCI)
